Experimental data: PubChem BioAssay (NCATS)
Records with an inconclusive call do not appear. Where a call stands in place of a potency, no number is given. The source made the active and inactive calls. Calls follow the shape of the dose curve; as a rule, active = well fitted inhibition curve with a large enough effect; inconclusive = small, poorly fitted or top-dose-only effect; inactive = flat fitted curve, though single readings scatter.

Tests used:
Assay in all cases: qHTS profiling for inhibitors of Plasmodium falciparum proliferation (AID 504749); also: nearly all actives have a fitted effect of over 60% in size
Conditions in all cases: P. falciparum in erythrocytes, SYBR Green DNA, 72 h; series mostly up to 28.7 µM
CP291 = test system: CP291
How it was run: (§1)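 In a 72 h erythrocytic culture (37 C, humidified, 5% CO2) at 2.5% hematocrit and 0.3% starting parasitemia, compounds were tested; SYBR Green I in detergent lysis buffer stained parasite DNA overnight.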

CP297 = test system: CP297
How it was run: as §1

CP305 = test system: CP305
How it was run: as §1

CP315 = test system: CP315
How it was run: as §1

CP325 = test system: CP325
How it was run: as §1

CP329 = test system: CP329
How it was run: as §1

CP335 = test system: CP335
How it was run: as §1

DFO2036 = test system: DFO2036
How it was run: as §1

DIV14 = test system: DIV14
How it was run: as §1

DIV17 = test system: DIV17
How it was run: as §1

DIV30 = test system: DIV30
How it was run: as §1

Dd2 = test system: Dd2
How it was run: as §1

ECU = test system: ECU
How it was run: as §1

FAB9 = test system: FAB9
How it was run: as §1

GB4 = test system: GB4
How it was run: as §1

HB3 = test system: HB3
How it was run: as §1

ICS = test system: ICS
How it was run: as §1

JCK = test system: JCK
How it was run: as §1

N140 = test system: N140
How it was run: as §1

P93_24 = test system: P93_24
How it was run: as §1
Potency is read from the fitted curve at half-maximal effect.

Compound | Potency (CP291) | Potency (CP297) | Potency (CP305) | Potency (CP315) | Potency (CP325) | Potency (CP329) | Potency (CP335) | Potency (DFO2036) | Potency (DIV14) | Potency (DIV17) | Potency (DIV30) | Potency (Dd2) | Potency (ECU) | Potency (FAB9) | Potency (GB4) | Potency (HB3) | Potency (ICS) | Potency (JCK) | Potency (N140) | Potency (P93_24)
O=C(O)CCCCCCCC(=O)O | inactive | inactive | inactive | inactive | inactive | inactive | inactive | inactive | inactive | inactive | inactive | inactive | inactive | inactive | inactive | inactive | inactive | inactive | inactive | inactive
CN(C)C(=O)Oc1cccc([N+](C)(C)C)c1 | inactive | inactive | inactive | inactive | inactive | inactive | inactive | inactive | inactive | inactive | inactive | inactive | inactive | inactive | inactive | inactive | inactive | inactive | inactive | inactive
COc1cc2c(cc1OC)-c1cc(=Nc3c(C)cc(C)cc3C)n(C)c(=O)n1CC2 | 2.13 µM (active) | 5.36 µM (active) | 3.79 µM (active) | 6.75 µM (active) | 4.26 µM (active) | 4.78 µM (active) | 4.26 µM (active) | 3.55 µM (active) | 3.01 µM (active) | 3.38 µM (active) | 6.01 µM (active) | 7.94 µM (active) | 5.01 µM (active) | 3.98 µM (active) | 2.69 µM (active) | 7.08 µM (active) | 1.78 µM (active) | 5.62 µM (active) | 3.16 µM (active) | 3.55 µM (active)
CN(C)C(=O)Oc1ccc[n+](C)c1 | inactive | inactive | inactive | inactive | inactive | inactive | inactive | inactive | inactive | inactive | inactive | inactive | inactive | inactive | inactive | inactive | inactive | inactive | inactive | inactive
O=C(O)CN(CCOCCOCCN(CC(=O)O)CC(=O)O)CC(=O)O | inactive | inactive | inactive | inactive | inactive | inactive | inactive | inactive | inactive | inactive | inactive | inactive | inactive | inactive | inactive | inactive | inactive | inactive | inactive | inactive
CC(=O)[C@@]1(O)CC[C@H]2[C@@H]3CCC4=CC(=O)CC[C@]4(C)[C@H]3CC[C@@]21C | inactive | inactive | inactive | inactive | inactive | inactive | inactive | inactive | inactive | inactive | inactive | inactive | inactive | inactive | inactive | inactive | inactive | inactive | inactive | inactive
CCN1CCc2nc(N)oc2CC1 | inactive | inactive | inactive | inactive | inactive | inactive | inactive | inactive | inactive | inactive | inactive | inactive | inactive | inactive | inactive | inactive | inactive | inactive | inactive | inactive
O=c1[nH]c(=O)n([C@H]2C[C@H](O)[C@@H](CO)O2)cc1Br | inactive | inactive | inactive | inactive | inactive | inactive | inactive | inactive | inactive | inactive | inactive | inactive | inactive | inactive | inactive | inactive | inactive | inactive | inactive | inactive
O=C(CCNNC(=O)c1ccncc1)NCc1ccccc1 | inactive | inactive | inactive | inactive | inactive | inactive | inactive | inactive | inactive | inactive | inactive | inactive | inactive | inactive | inactive | inactive | inactive | inactive | inactive | inactive
FC(F)(F)c1ccccc1-n1ccnc1 | inactive | inactive | inactive | inactive | inactive | inactive | inactive | inactive | inactive | inactive | inactive | inactive | inactive | inactive | inactive | inactive | inactive | inactive | inactive | inactive
C[N+](C)(C)CCOC(=O)CCC(=O)OCC[N+](C)(C)C | inactive | inactive | inactive | inactive | inactive | inactive | inactive | inactive | inactive | inactive | inactive | inactive | inactive | inactive | inactive | inactive | inactive | inactive | inactive | inactive
CCCCOCCOCCOCc1cc2c(cc1CCC)OCO2 | inactive | inactive | inactive | inactive | inactive | inactive | inactive | inactive | inactive | inactive | inactive | inactive | inactive | inactive | inactive | inactive | inactive | inactive | inactive | inactive
Cc1nnc(SCC2=C(C(=O)O)N3C(=O)[C@@H](NC(=O)Cn4cnnn4)[C@H]3SC2)s1 | inactive | inactive | inactive | inactive | inactive | inactive | inactive | inactive | inactive | inactive | inactive | inactive | inactive | inactive | inactive | inactive | inactive | inactive | inactive | inactive
Cc1ccc(S(=O)(=O)NC(=O)NN2CCCCCC2)cc1 | inactive | inactive | inactive | inactive | inactive | inactive | inactive | inactive | inactive | inactive | inactive | inactive | inactive | inactive | inactive | inactive | inactive | inactive | inactive | inactive
C[N+](C)(C)CCOC(N)=O | inactive | inactive | inactive | inactive | inactive | inactive | inactive | inactive | inactive | inactive | inactive | inactive | inactive | inactive | inactive | inactive | inactive | inactive | inactive | inactive
CC(C)(Oc1ccc(CCNC(=O)c2ccc(Cl)cc2)cc1)C(=O)O | inactive | inactive | inactive | inactive | inactive | inactive | inactive | inactive | inactive | inactive | inactive | inactive | inactive | inactive | inactive | inactive | inactive | inactive | inactive | inactive
CCN(Cc1ccncc1)C(=O)C(CO)c1ccccc1 (stereo not given) | inactive | inactive | inactive | inactive | inactive | inactive | inactive | inactive | inactive | inactive | inactive | inactive | inactive | inactive | inactive | inactive | inactive | inactive | inactive | inactive
C[C@H](CS)C(=O)N1CCC[C@H]1C(=O)O | inactive | inactive | inactive | inactive | inactive | inactive | inactive | inactive | inactive | inactive | inactive | inactive | inactive | inactive | inactive | inactive | inactive | inactive | inactive | inactive
O=C(O)CP(=O)(O)O | inactive | inactive | inactive | inactive | inactive | inactive | inactive | inactive | inactive | inactive | inactive | inactive | inactive | inactive | inactive | inactive | inactive | inactive | inactive | inactive
CCN1CCC[C@H]1CNC(=O)c1c(O)c(Cl)cc(Cl)c1OC | inactive | inactive | inactive | inactive | inactive | inactive | inactive | inactive | inactive | inactive | inactive | inactive | inactive | inactive | inactive | inactive | inactive | inactive | inactive | inactive
NC(Cc1ccc(Cl)cc1)C(=O)O (stereo not given) | inactive | inactive | inactive | inactive | inactive | inactive | inactive | inactive | inactive | inactive | inactive | inactive | inactive | inactive | inactive | inactive | inactive | inactive | inactive | inactive
CC(N=C(NC#N)Nc1ccncc1)C(C)(C)C (stereo not given) | inactive | inactive | inactive | inactive | inactive | inactive | inactive | inactive | inactive | inactive | inactive | inactive | inactive | inactive | inactive | inactive | inactive | inactive | inactive | inactive
Cc1ccc(=O)n(-c2ccccc2)c1 | inactive | inactive | inactive | inactive | inactive | inactive | inactive | inactive | inactive | inactive | inactive | inactive | inactive | inactive | inactive | inactive | inactive | inactive | inactive | inactive
NC(=O)c1ncn([C@@H]2O[C@H](CO)[C@@H](O)[C@H]2O)c1O | inactive | inactive | inactive | inactive | inactive | inactive | inactive | inactive | inactive | inactive | inactive | inactive | inactive | inactive | inactive | inactive | inactive | inactive | inactive | inactive
NC/C=C/C(=O)O | inactive | inactive | inactive | inactive | inactive | inactive | inactive | inactive | inactive | inactive | inactive | inactive | inactive | inactive | inactive | inactive | inactive | inactive | inactive | inactive
CSc1ccc(C(=O)c2[nH]c(=O)[nH]c2C)cc1 | inactive | inactive | inactive | inactive | inactive | inactive | inactive | inactive | inactive | inactive | inactive | inactive | inactive | inactive | inactive | inactive | inactive | inactive | inactive | inactive
